KCNQ2 enhance = potentiators of rat KCNQ2 potassium channel | O88943 | CHO-K1 KCNQ2, FluxOR thallium flux fluorescence; active compounds read high | B-score at 10 µM | actives 0.54% (n = 310,000) | AID 2239;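 active = fluorescence ratio B-score at least 3 SD of library B-scores, with initial fluorescence B-score within 3 of them, cut at about 5.3 in these data; same plate scores as AID 2156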;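 also: B-score of peak minus minimum over baseline fluorescence ratio after K+ and Tl+ stimulus; positive B-score means potentiation of KCNQ2 with more thallium influx and brighter signal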
KCNQ2 inh = blocks the rat KCNQ2 potassium channel; B-score at 10 µM; AID 2156; O88943; actives 1.1% (n = 310,000); CHO-K1 KCNQ2, FluxOR thallium flux, 20 min; active compounds read low;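 active = fluorescence ratio B-score at most minus 3 library SDs, with starting brightness B-score within 2 library SDs, cut at about -5.5 in these data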
KCNQ2 inh conf = confirmation of rat KCNQ2 potassium channel inhibitors; activity change, negative = inhibition, % at 10 µM; actives 57% (n = 1,000); shares compounds with KCNQ2 inh; KCNQ2-expressing cells, thallium flux, inhibition; active compounds read low;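 also: 0% = vehicle wells and values are ratio percent relative to vehicle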
KCNQ1 spec = KCNQ2 inhibitor that also affects human KCNQ1 channel; activity change, negative = inhibition, % at 10 µM; KCNQ1-expressing cells, FluxOR thallium flux fluorescence; active compounds read low; actives 15% (n = 1,000); shares compounds with KCNQ2 inh;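 active = activity change at least 3 SD of negative controls below their mean in both duplicate wells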;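 also: CHO cells stably transfected with KCNQ1 and depolarized by potassium stimulus; peak minus minimum fluorescence over baseline after thallium addition; 0% = vehicle negative control and -100% = blank without thallium stimulus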
Target sequence (P51787 whole entry, looked up): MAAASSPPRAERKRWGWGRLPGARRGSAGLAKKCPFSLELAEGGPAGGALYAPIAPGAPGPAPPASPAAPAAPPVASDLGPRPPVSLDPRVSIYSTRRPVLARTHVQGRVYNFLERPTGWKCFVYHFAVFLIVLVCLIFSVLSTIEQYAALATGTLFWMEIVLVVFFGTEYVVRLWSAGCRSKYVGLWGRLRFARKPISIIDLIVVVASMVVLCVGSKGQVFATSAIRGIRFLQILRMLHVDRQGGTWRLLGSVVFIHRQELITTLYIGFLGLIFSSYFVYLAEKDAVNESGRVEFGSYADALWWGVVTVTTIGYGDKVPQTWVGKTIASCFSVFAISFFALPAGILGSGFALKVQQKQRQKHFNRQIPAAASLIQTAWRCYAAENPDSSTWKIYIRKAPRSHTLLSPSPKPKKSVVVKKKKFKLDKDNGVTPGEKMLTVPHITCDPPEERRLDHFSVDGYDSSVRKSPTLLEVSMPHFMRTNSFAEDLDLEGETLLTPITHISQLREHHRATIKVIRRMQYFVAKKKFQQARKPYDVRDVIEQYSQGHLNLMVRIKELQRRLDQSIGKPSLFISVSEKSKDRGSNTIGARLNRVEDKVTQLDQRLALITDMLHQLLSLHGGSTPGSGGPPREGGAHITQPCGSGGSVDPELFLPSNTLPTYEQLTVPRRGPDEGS
CHO parental ctr = KCNQ2 inhibitor counter-screen hit in parental CHO cells. AID 493029. shares compounds with KCNQ2 inh. activity change, % at 10 µM. thallium flux counter-screen; active compounds read low. actives 14% (n = 1,000);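 also: 0% = vehicle negative controls with stimulus buffer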
KCNQ2 patch conf = confirmation of rat KCNQ2 potassium channel inhibitors | actives 49% (n = 550) | KCNQ2-expressing cells, automated patch clamp current | calls only at 10 µM | AID 588531 | shares compounds with KCNQ2 inh
* hit, by the source's call; i = inactive; · = no result shown; + = active, no number. Only some compounds are listed: those with a hit (about 1.6% of all), similar ones and a draw of the others. Unless noted, no rule for the calls is given here.

SMILES	KCNQ2 enhance	KCNQ2 inh	KCNQ2 inh conf	KCNQ1 spec	CHO parental ctr	KCNQ2 patch conf
Cc1ccc(/C=N/NC(=O)CNC(=O)c2cccc([N+](=O)[O-])c2C)o1	3.2	i	·	·	·	·
COc1ccc(CNn2c(-c3cccs3)nc3ccccc3c2=O)cc1OC	-9.2	-9.2*	-40%*	i	i	+
CCc1nc(SCC(=O)N2c3ccccc3CC2C)c2c(C)c(C)sc2n1 (stereo not given)	-6.7	-6.7*	-20%*	i	i	i
O=C(COc1ccccc1Cl)Nc1ccc(N2CCN(C(=O)c3ccccc3)CC2)cc1	·	i	·	·	·	·
CCN1CCN(S(=O)(=O)c2ccc(Cl)c(C(=O)Nc3cc(Cl)ccc3N3CCOCC3)c2)CC1	-6.7	-6.7*	i	i	i	·
COc1ccc(C(=O)NCC(c2ccco2)N2CCc3ccccc32)c(OC)c1 (stereo not given)	-8	-8*	-31%*	i	i	+
CC(C)(C)C(=O)NC(=S)NNC(=O)c1sc2ccccc2c1Cl	12	i	·	·	·	·
C/C(=C\C(=O)c1ccc(F)cc1)NCc1ccc2c(c1)OCO2	·	i	·	·	·	·
COCCNC(=O)c1cccc(OC2CCN(Cc3ccc(OC(F)F)cc3)CC2)c1	1	i	·	·	·	·
O=C(c1cc(-c2ccco2)on1)N1CCN(C(c2ccccc2)c2ccccc2)CC1	-7.7	-7.7*	-29%*	i	i	i
C=CCOc1ccccc1CN(C(=O)CCl)c1ccc2c(c1)OCO2	·	i	·	·	·	·
CCCN(CC(=O)Nc1ccccc1OC)C(=O)Cc1ccccc1F	·	i	·	·	·	·
OC[C@H]1O[C@@H](O[C@@H]2[C@@H](CO)O[C@@](O)(CO)[C@H]2O)[C@H](O)[C@@H](O)[C@H]1O	·	i	·	·	·	·
CCOc1ccc(-c2cnc(NCc3cccc4ccccc34)n2CCOC)cc1	-9.7	-9.7*	i	i	i	·
Cc1ccc(S(=O)(=O)NCC(c2ccc3c(c2)OCO3)N2CCOCC2)cc1 (stereo not given)	·	i	·	·	·	·
Cc1nn(-c2ccccc2)c(C)c1N	1.1	i	·	·	·	·
COc1ccc(CC(=O)NCC2CCCN(Cc3ccccc3OC)C2)cc1 (stereo not given)	1.4	i	·	·	·	·
COCCn1c(C)cc(C(=O)COC(=O)/C=C/c2c(C)nn(C3CCS(=O)(=O)C3)c2Cl)c1C (stereo not given)	1.1	i	·	·	·	·
CC(C)C[C@H](NC(=O)c1[nH]cnc1C(=O)Nc1ccccc1)C(=O)OC(C)(C)C	·	i	·	·	·	·
Cc1nn(C)c(C(=O)Sc2cccc(Cl)c2)c1[N+](=O)[O-]	-9.7	-9.7*	-47%*	-50%*	-34%*	i
Clc1ccc(COn2c(-c3ccccc3)nc3ccccc32)cc1	-14	-14*	i	i	i	·
CC(Sc1nccn1C)C(=O)c1ccc(Br)cc1 (stereo not given)	·	i	·	·	·	·
COc1cccc(NC(=O)N(Cc2ccco2)C(C)c2cccs2)c1 (stereo not given)	0.15	i	·	·	·	·
COc1ccc(CCN(C)C(=O)c2cc(S(=O)(=O)N3CCCCC3)ccc2Cl)cc1OC	0.03	i	·	·	·	·
COc1ccc(/C=C/CN2CCCC(CO)(Cc3cccc(Cl)c3)C2)cc1 (stereo not given)	-6.8	-6.8*	-23%*	i	i	i
SMILES	KCNQ2 enhance	KCNQ2 inh	KCNQ2 inh conf	KCNQ1 spec	CHO parental ctr	KCNQ2 patch conf
CC(CCc1ccccc1)NC(=S)NC1CCCCC1 (stereo not given)	·	i	·	·	·	·
COc1cccc(-n2c(SCC(=O)Nc3nc4ccccc4s3)nc3ccccc3c2=O)c1	-7	-7*	i	i	i	·
COc1cc(CN(C)CC2CCCN(CCc3ccc(F)cc3)C2)c(Cl)cc1O (stereo not given)	0.49	i	·	·	·	·
O=C(COc1ccc2c(c1)OCO2)Nc1ccccc1F	·	i	·	·	·	·
COc1ccccc1CNC(=O)C1CCN(Cc2nc(-c3cccc(Cl)c3)oc2C)CC1	-7.8	-7.8*	i	i	i	·
COC(=O)c1c(NC(C)=O)sc2c1CCCC2	·	i	·	·	·	·
C=C(C)c1cccc(C(C)(C)NC(=O)N(Cc2ccccc2)Cc2ccco2)c1	-8.7	-8.7*	-23%*	i	i	i
COc1ccc(N2CC(C(=O)Nc3nc4ccc(S(C)(=O)=O)cc4s3)CC2=O)cc1 (stereo not given)	·	i	·	·	·	·
O=S(=O)(C/C(=C/CO)S(=O)(=O)c1ccccc1)c1ccccc1	-8	-8*	i	i	i	·
N#Cc1nc(COc2ccc(F)cc2)oc1N1CCN(Cc2ccccc2)CC1	-7	-7*	-16%*	i	i	+
Cc1cccc(OCC(=O)N/N=C\c2cc3c(cc2[N+](=O)[O-])OCO3)c1C	·	i	·	·	·	·
COn1c(-c2ccc(Cl)cc2)nc2ncccc21	0.65	i	·	·	·	·
O=C1OCC/C1=C\c1ccc(O)cc1	·	i	·	·	·	·
CCC1(C(=O)c2ccccc2)C2c3cc(Br)ccc3OC(=O)C21C(=O)N1CCOCC1 (stereo not given)	-9.7	-9.7*	i	i	i	·
CC1CCC(C(C)C)C(OC(=O)Cn2c(-c3ccc(Cl)cc3)[n+](C)c3ccccc32)C1 (stereo not given)	-6.7	-6.7*	-46%*	-46%*	-48%*	+
c1ccc(C2=Nc3c(ccc4ccccc34)C(c3ccncc3)=NN2)cc1	-12	-12*	-29%*	i	i	+
Cc1ccc2sc(N3CCN(CCNC(=O)c4ccco4)CC3)nc2c1C	·	i	·	·	·	·
C/C(=N\O)C(C)(C)Nc1ccccc1F	0.41	i	·	·	·	·
CCN(CC)c1ccc(/C=N/N2CCN(Cc3ccccc3Cl)CC2)c(O)c1	·	i	·	·	·	·
O=C(OCc1nnc(-c2ccc(Cl)cc2)o1)c1ccncc1	·	i	·	·	·	·
COC(=O)[C@@H](NC(=O)NC1CCCc2ccccc21)C(C)C (stereo not given in full)	-7.2	-7.2*	i	i	i	·
CCN(CC(=O)NCc1ccc(F)cc1)C(=O)CN1CCN(c2ccc(OC)cc2)CC1	0.86	i	·	·	·	·
COc1cc(NC(=O)COC(=O)CCOc2ccc(C)cc2)cc(OC)c1	0.1	i	·	·	·	·
COc1ccc(NC(=O)N2C3CCCC2CC(NC(=O)c2ccccc2)C3)cc1 (stereo not given)	0.33	i	·	·	·	·
O=C(CSc1n[nH]c(=O)n1-c1cccnc1)N1CCOCC1	·	i	·	·	·	·
SMILES	KCNQ2 enhance	KCNQ2 inh	KCNQ2 inh conf	KCNQ1 spec	CHO parental ctr	KCNQ2 patch conf
COc1ccccc1CNC(=O)C1=C(C)C(=O)OC12CCC(C)CC2 (stereo not given)	·	i	·	·	·	·
O=C(CCSc1nc(-c2ccco2)cc(C(F)(F)F)n1)N1CCN(c2ccccn2)CC1	·	i	·	·	·	·
COc1ccc(NC(=O)N(C2CCCCC2)C(C)c2cccnc2)c(OC)c1 (stereo not given)	·	i	·	·	·	·
COc1ccc(-n2c(C)cc(/C=C3\SC(=S)N(Cc4ccco4)C3=O)c2C)cc1	·	i	·	·	·	·
CC[C@@H]1[C@H]2CCCC(=O)N3CC[C@@H](C[C@@H]1OC(=O)Nc1ccccc1)[C@@H]23	0.02	i	·	·	·	·
O=C(CNCc1ccccc1)Nc1ccc(Cl)cc1	·	i	·	·	·	·
CCCCn1cnc2c(c(-c3ccccc3)c(-c3ccccc3)n2Cc2ccco2)c1=N	-7.6	-7.6*	-27%*	i	i	i
O=C(Nc1ccc2[nH]ccc2c1)c1ccccc1	2	i	·	·	·	·
